Sm TGR block = qHTS Assay for the Inhibitors of Schistosoma Mansoni Peroxiredoxins. 3% of 360,000 active. Schistosoma mansoni thioredoxin glutathione reductase (TGR), Q962Y6. Potency, µM (top dose mostly 114 µM), inactives show at the top dose activity change, negative = inhibition, usual class: inhibitors. purified TGR, DTNB reduction, TNB absorbance 405 nm. AID 485364, 2010; active = well fitted inhibition curve with a large enough effect; inconclusive = small, poorly fitted or top-dose-only effect; inactive = no such curve, though single readings can be large or run the other way; also: nearly all actives have a fitted effect of over 60% in size
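First, TGR (20 nM dispensed) and NADPH were mixed with compound. Second, a 15 min room-temperature incubation followed. Third, further NADPH and then DTNB were added to start the reaction. Finally, TNB absorbance was monitored kinetically.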
Marburg entry inh = qHTS for inhibitors of binding or entry into cells for Marburg Virus; Potency, µM (doses to about 37.8 µM), for inactives: at the highest dose activity change, negative = inhibition, actives largely listed as inhibitors; 1.8% of 300,000 active; Marburg virus pseudotyped entry inhibition, cell reporter; AID 540276, 2011; calls by dose curve; tested in HEK293 cells
LASV entry inh = qHTS for Inhibitors of binding or entry into cells for Lassa Virus | Lassa virus pseudotype entry inhibition, cell reporter | Potency, µM (top dose mostly 37.9 µM), without a hit: at the top dose activity change, negative = inhibition, usual class: inhibitors | 1.2% of 300,000 active; calls by dose curve; tested in HEK293 cells; also: nearly all actives have a fitted effect of over 50% in size
Vaccinia mCherry = qHTS for Stage-Specific Inhibitors of Vaccinia Orthopoxvirus: mCherry Reporter Primary qHTS; AID 720579, 2013; Potency, µM (top dose mostly 36.5 µM), inactives show top-dose activity change, negative = inhibition, actives largely listed as inhibitors; 0.63% of 310,000 active; Vaccinia virus mCherry reporter infection, fluorescence; calls by dose curve; tested in A549 cells; also: nearly all actives have a fitted effect of over 35% in size
Vaccinia Venus = qHTS for Stage-Specific Inhibitors of Vaccinia Orthopoxvirus: Venus Reporter Primary qHTS; Potency, µM (top dose mostly 36.5 µM), for inactives: at the highest dose activity change, negative = inhibition, usual class: inhibitors; Vaccinia virus Venus reporter expression, fluorescence; AID 720580, 2013; 0.46% of 330,000 active; calls by dose curve; tested in A549 cells; also: nearly all actives have a fitted effect of over 30% in size
FMDV inh = High Throughput Screening for Foot and Mouth Disease Virus Antivirals; Potency, µM (titrated, usually from 57.9 µM), for the others: at the top dose activity change, negative = inhibition, actives largely listed as inhibitors; AID 1159524, 2015; 1.2% of 410,000 active; FMDV antiviral cell-based qHTS; calls by dose curve; tested in HEK293T cells; also: read-out not given here; nearly all actives have a fitted effect of over 45% in size
* hit, by the source's call; i = inactive; ? = inconclusive; · = no result shown; [ ] = dose if it differs, or a comment. Compounds with a hit are over-represented: about 5.4% of the library has one in this group of screens. % is scaled to controls: 0 for no effect and ±100 for the full control effect; potency is read from the fitted curve at half-maximal effect.

SMILES	Sm TGR block	Marburg entry inh	LASV entry inh	Vaccinia mCherry	Vaccinia Venus	FMDV inh
CCc1ccccc1NC(=O)Cn1c(=O)n(CCCCCC(=O)NCc2ccc(C)cc2)c(=O)c2sccc21	-1.2%	-0.2%[46.1 µM]	-18.6%[46.1 µM]	?	?	-11.7%
CCOC(=O)N1CCN(C(=O)CSc2nnc(-c3ccc(C(C)(C)C)cc3)o2)CC1	-6.9%	?	7.2%	5.62µM*	?	?
COc1ccc(CCNC(=O)c2c(C)nn(CC(C)C)c2Cl)cc1	2.1%	-8.7%	2.24µM*	?	-18.3%	1.1%
CCN(CC)S(=O)(=O)c1ccc2oc(SCC(=O)Nc3cc(C)on3)nc2c1	5.4%	?	?	10µM*	?	-2.6%
O=C(Nc1ccc(N2CCN(C(=O)c3ccccc3F)CC2)cc1)c1cncc(Br)c1	-17.9%	?	?	-12.4%	-25.5%	31.6µM*
Cc1ccc(NC(=O)/C=C/c2ccc([N+](=O)[O-])s2)cc1	-4.9%	14.1µM*	10µM*	-13.7%	20.4%	0.0%
COc1ccc(-c2csc(NC(=O)CCS(=O)(=O)c3ccccc3)n2)c(OC)c1	14.1µM*	·	·	·	·	-8.2%
COc1ccc(Nc2nnc(-c3ccc(C)c(S(=O)(=O)N4CCOCC4)c3)c3ccccc23)cc1	3.5%	·	?	-17.6%	-24.9%	5.3%
CC(C)Oc1ccc(Cn2c(-c3ccco3)n[nH]c2=S)cc1	-4.3%	11.4%[46.1 µM]	5.8%	28.2µM*	?	3.4%
CCCc1cc(=O)oc2c3c(c4c(c12)OC(C)(C)C=C4)OC(C)C(C)C3O (stereo unspecified)	-3.5%	·	·	11.2µM*	?	-0.9%
CCC1CN(C(=O)N2CCC(C(=O)NCc3cccc(F)c3)CC2)c2cc(C)ccc2O1 (stereo unspecified)	2.8%	·	?	0.2%	-11.7%	?
CC(=O)c1c(C)[nH]c(C(=O)Nc2cccc(S(=O)(=O)N(C)c3ccccc3)c2)c1C	1.8%	13µM*	?	-11.0%	-17.2%	-10.2%
CC(C)CC(OC(=O)c1cccs1)C(=O)NCc1ccco1 (stereo unspecified)	39.8µM*	-6.6%	3.8%	·	·	-9.4%
Cc1ccc(CNC(=O)C(C)n2nc(C)c3sc4ccccc4c3c2=O)cc1 (stereo unspecified)	3.8%	9.6%[46.1 µM]	?	-3.9%	-5.2%	-3.4%
CC(=O)c1c(C)[nH]c(C(=O)OCCCCN2C(=O)c3ccccc3C2=O)c1C	7.9%	8.2µM*	?	·	·	12.6µM*
O=[N+]([O-])c1ccc(O)c2cccnc12	-4.6%	12.9%	-0.2%[46.1 µM]	-5.5%	0.1%	-13.0%
CC(=O)N1c2ccc(C)cc2C(c2ccccc2)CC1C (stereo unspecified)	-3.2%	6.31µM*	?	?	-21.8%	-7.2%
CCNc1nc(NCC)nc(SCCOc2ccc(C)cc2)n1	-1.4%	15.8µM*	?	-7.3%	-16.9%	?
CCOC(=O)c1ccc(-n2c(CN3CCOCC3)nc3ccc([N+](=O)[O-])cc3c2=O)cc1	-21.7%	·	·	·	·	-0.2%
Cc1ccc(Nc2nc3nonc3nc2Nc2cccc(C(F)(F)F)c2)cc1Cl	1.6%	?	?	3.55µM*	3.55µM*	?
CCc1ccc(-n2nc(C)c3c(C(=O)Nc4cc(C)ccc4C)cc(C)nc32)cc1	-0.2%	·	-2.4%[46.1 µM]	-25.9%	-26.5%	7.2%
CC(C)CN(CC(C)C)c1nc(-c2ccc(Cl)cc2)nc2ccccc12	16.2%	7.6%[46.1 µM]	12.0%[46.1 µM]	?	?	-21.1%
Cc1nn(C(C)C(=O)NC2CCCCC2)c(=O)c2c1sc1ccccc12 (stereo unspecified)	5.0%	?	?	-1.5%	-4.4%	-6.8%
CCN(Cc1ccccc1)c1ccc(/C=C(\C#N)c2ccccn2)cc1	0.5%	-18.2%	17.7%	-13.3%	-13.9%	48.3%
O=C(c1cccs1)N1CCCc2cc(NS(=O)(=O)c3ccc(Cl)cc3)ccc21	0.9%	·	?	-19.6%	-25.7%	-16.1%
SMILES	Sm TGR block	Marburg entry inh	LASV entry inh	Vaccinia mCherry	Vaccinia Venus	FMDV inh
N=c1n(Cc2ccccc2)c2ccccc2n1CC(O)COc1ccccc1 (stereo unspecified)	12.5%	3.66µM*	?	·	·	?
Cc1oc(-c2ccc(Cl)cc2)nc1CN1CCC(C(=O)NCCCN2CCCC(C)C2)CC1 (stereo unspecified)	2.4%	·	·	·	·	-22.0%
COC(=O)C1=C(C)N=C2S[C@H](C)C(=O)N2[C@@H]1/C=C\c1ccccc1OC	·	1.9%	·	·	·	·
Cc1ccc(CNC(=O)CC(C)S(=O)(=O)c2ccc3c(c2)NC(=O)CS3)o1 (stereo unspecified)	14.1µM*	·	·	·	·	-18.7%
O=C(C1CC1)N1CCC(c2nc(-c3ccc(S(=O)(=O)N4CCCC4)cc3)no2)CC1	-28.5%	-21.7%	-22.3%	i	-7.1%	?
N/C(=N\S(=O)(=O)c1cccs1)c1ccccc1	1.0%	16.3%	6.9%	·	-17.4%	20.6%
Cc1ccc2[nH]c(=O)c(C3C(C#N)=C(N)Oc4c3ccc3cccnc43)cc2c1 (stereo unspecified)	15.8µM*	?	?	10µM*	?	?
CCN(CC)CCCN1C(=O)C(O)=C(C(=O)c2ccco2)C1c1ccc(C)o1 (stereo unspecified)	·	1.0%	2.6%	i	-13.4%	5.0%
Cc1ccsc1/C=C1\Oc2cc(O)ccc2C1=O	·	·	·	-12.6%	-14.4%	47.4%
O=C(O)CN1C(=O)/C(=C\c2cc(Br)ccc2OCc2ccccc2Cl)SC1=S	?	-26.0%[46.1 µM]	?	i	-3.2%	-16.4%
CN1CCc2c(sc3c2C(=O)NC(/C=C\c2ccccc2)N3)C1 (stereo unspecified)	10µM*	16.4%[14.2 µM]	19.0%	-4.2%	19.4%	-16.0%
Cc1cccc(C)c1OCC(=O)N/N=C/c1cc2c(cc1[N+](=O)[O-])OCO2	-1.4%	?	-0.2%	i	-10.5%	·
O=C(Cn1cnc2sc(-c3ccccc3)cc2c1=O)NCc1ccco1	12.6µM*	?	-9.8%	-26.8%	?	0.0%
CCN1C(=O)/C(=c2\sc3nc(=O)c(Cc4ccccc4)nn3c2=O)c2ccccc21	3.55µM*	11.6%	3.6%	-13.4%	-9.8%	-7.9%
COc1ccc(Nc2ncc3c(n2)CC(c2ccc(C)cc2)CC3=O)cc1 (stereo unspecified)	10.6%	?	0.231µM*	·	·	7.4%
COc1ccc(S(=O)(=O)Cc2ccc(C(=O)NCc3cccs3)o2)cc1	-18.6%	·	·	-2.0%	-7.0%	?
Oc1ccccc1C=NNc1nc2ccccc2s1	·	?	?	?	-29.3%	13.5%
C=CCNC1=C(Cl)C(=O)N(c2ccccc2Cl)C1=O	44.7µM*	10.3%	-2.9%	-11.6%	-6.6%	·
CN(CC(=O)Nc1ccc(N2CCOCC2)cc1)Cc1c(O)ccc2ccccc12	0.398µM*	3.9%[46.1 µM]	·	-10.0%	-4.1%	-15.0%
O=C(Nc1cccc(Cl)c1Cl)c1cc(S(=O)(=O)N2CCCCC2)ccc1F	-5.5%	·	-0.6%[46.1 µM]	-12.4%	-14.3%	-5.2%
